In PubChem BioAssay:
Activity calls are given as the source filed them. Unless noted, how the calls were made is not given here.

Tests used:
[1] = compound effects on lung adenocarcinoma cell viability – A549, calcein-AM fluorescence, 48 h, basal, profiling panel (AID 1162); settings: higher = more signal; further: test concentration not given here
[2] = compound effects on differentiated 3T3-L1 adipocyte viability – cell-based, 3T3-L1 adipocytes, calcein-AM fluorescence, 48 h, basal, profiling panel (AID 1163); settings: 3T3-L1 adipocytes viability, higher = more signal; further: test concentration not given here
[3] = compound effects on hepatocellular carcinoma cell viability – HepG2, calcein-AM fluorescence, 48 h, basal, profiling panel (AID 1164); settings: higher = more signal; further: test concentration not given here
[4] = compound effects on multiple myeloma cell viability – MM1S, calcein-AM fluorescence, 48 h, basal, profiling panel (AID 1165); settings: higher = more signal;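 further: viability of MM1S multiple myeloma cells under basal unstimulated conditions; test concentration not given here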
[5] = calcein-AM signal in unstimulated myeloma cells – cell-based, calcein-AM fluorescence, 48 h, PK04 Diversity Set, profiling panel (AID 1166); settings: RPMI8226 myeloma viability, higher = more signal;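 further: cells grown under basal conditions without added stimulus; test concentration not given here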
[6] = JC-1 mitochondrial signal, unstimulated HepG2 cells – cell-based, JC-1 fluorescence, 24 h, 100 nL compound, profiling panel (AID 1167); settings: HepG2 mitochondrial potential, higher = more signal; further: test concentration not given here
[7] = JC-1 mitochondrial signal, unstimulated adipocytes – cell-based, JC-1 fluorescence, 3T3-L1 adipocytes, 24 h, 100 nL compound, profiling panel (AID 1168); settings: JC-1 mitochondrial fluorescence, higher = more signal, called active from +8 up or from −8 down; further: test concentration not given here
[8] = JC-1 mitochondrial signal, unstimulated myeloma cells – cell-based, JC-1 fluorescence, RPMI8226, 24 h, 100 nL compound, profiling panel (AID 1169); settings: JC-1 mitochondrial potential fluorescence, higher = more signal; further: test concentration not given here
[9] = JC-1 mitochondrial signal, unstimulated MM1S myeloma – cell-based, JC-1 fluorescence, 24 h, 100 nL compound, profiling panel (AID 1170); settings: MM1S mitochondrial potential, higher = more signal; further: test concentration not given here
[10] = resazurin metabolic signal in A549 cells – cell-based, resazurin fluorescence, 24 h, PK04 Diversity Set, profiling panel (AID 1171); settings: A549 viability, higher = more signal, called active from +8 up or from −8 down; further: test concentration not given here
[11] = resazurin metabolic signal in HepG2 cells – cell-based, resazurin fluorescence, 24 h, PK04 Diversity Set, profiling panel (AID 1172); settings: HepG2 viability, higher = more signal; further: test concentration not given here
[12] = budding yeast growth changes without added modifier – OD600, strain BY4716, 24 h, basal condition, primary screen (AID 1173); settings: S. cerevisiae BY4716 growth, OD600, 24 h; higher = more signal, called active from +8 up or from −8 down
[13] = viability profiling in MM1S myeloma cells – cell-based, resazurin fluorescence, basal, 24 h, PK04 Diversity Set, profiling panel (AID 1174); settings: higher = more signal, called active from +8 up or from −8 down; further: test concentration not given here
[14] = target: Dihydroorotate dehydrogenase (quinone), mitochondrial (Plasmodium falciparum (isolate 3D7)) (UniProt Q08210); assay: inhibition of P. falciparum DHODH – biochemical, C-terminal His tag, absorbance 600 nm, primary screen (AID 1175); settings: PfDHODH enzyme, DCIP absorbance 600 nm; higher = more signal, called active from +8 up or from −8 down;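 further: recombinant parasite enzyme with a five histidine tag at its C terminus; test concentration not given here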
Dihydroorotate dehydrogenase (quinone), mitochondrial (Plasmodium falciparum (isolate 3D7)), sequence (Q08210 whole entry, looked up): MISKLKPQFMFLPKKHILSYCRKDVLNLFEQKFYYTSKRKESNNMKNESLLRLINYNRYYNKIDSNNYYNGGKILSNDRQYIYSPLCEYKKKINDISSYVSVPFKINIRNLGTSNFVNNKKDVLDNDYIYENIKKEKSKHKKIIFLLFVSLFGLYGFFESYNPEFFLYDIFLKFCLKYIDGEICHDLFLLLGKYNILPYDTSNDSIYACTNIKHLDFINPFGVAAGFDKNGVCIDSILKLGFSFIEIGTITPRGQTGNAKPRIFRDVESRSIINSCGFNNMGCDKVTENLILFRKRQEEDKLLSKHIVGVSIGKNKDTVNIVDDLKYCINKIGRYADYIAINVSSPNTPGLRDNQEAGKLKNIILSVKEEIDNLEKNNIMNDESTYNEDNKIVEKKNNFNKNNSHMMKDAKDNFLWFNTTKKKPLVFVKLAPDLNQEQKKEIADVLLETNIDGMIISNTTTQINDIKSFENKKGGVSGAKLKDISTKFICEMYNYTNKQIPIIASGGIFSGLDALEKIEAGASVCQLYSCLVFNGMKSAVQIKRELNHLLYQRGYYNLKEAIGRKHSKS

[15] = inhibition of PAO1 biofilm formation – strain PAO1, LB-PBS medium, absorbance 600 nm, primary screen (AID 1176); further: test concentration not given here; settings: P. aeruginosa PAO1 growth/biofilm, A600, 12 h; higher = more signal
[16] = growth modulation of vineyard yeast isolate – strain RM11-1a, OD600, basal, 24 h, primary screen (AID 1177);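 further: cultures grown under basal conditions with no added stressor; test concentration not given here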; settings: S. cerevisiae RM11-1a growth, OD600, 24 h; higher = more signal, called active from +8 up or from −8 down
[17] = growth of efflux-deficient E. coli DRC39 – strain DRC39, OD650, 24 h, E. coli filamentation inducers, primary screen (AID 1178);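 further: growth measured as culture turbidity by optical density at 650 nm; test concentration not given here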; settings: E. coli DRC39 acrAB, higher = more signal, called active from +8 up or from −8 down
[18] = growth of efflux-deficient E. coli DRC39 – strain DRC39, OD650, 48 h, E. coli filamentation inducers, primary screen (AID 1179);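 further: screen aims at cell division blockers that make cells filament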; settings: E. coli DRC39 delta-acrAB growth, higher = more signal, called active from +8 up or from −8 down
[19] = viability profiling in RPMI8226 myeloma cells – cell-based, resazurin fluorescence, basal, 24 h, PK04 Diversity Set, profiling panel (AID 1180); settings: higher = more signal;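 further: RPMI8826 multiple myeloma cell line at 5000 cells per well; test concentration not given here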
[20] = target: E3 ubiquitin-protein ligase XIAP (Homo sapiens) (UniProt P98170); assay: small molecules binding XIAP protein – biophysical, small-molecule microarray, fluorescence 635 nm, primary screen (AID 1181); settings: higher = more signal;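 further: score merges 667 nm emission and signal to noise over triplicate slides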
E3 ubiquitin-protein ligase XIAP (Homo sapiens), sequence (P98170 whole entry, looked up): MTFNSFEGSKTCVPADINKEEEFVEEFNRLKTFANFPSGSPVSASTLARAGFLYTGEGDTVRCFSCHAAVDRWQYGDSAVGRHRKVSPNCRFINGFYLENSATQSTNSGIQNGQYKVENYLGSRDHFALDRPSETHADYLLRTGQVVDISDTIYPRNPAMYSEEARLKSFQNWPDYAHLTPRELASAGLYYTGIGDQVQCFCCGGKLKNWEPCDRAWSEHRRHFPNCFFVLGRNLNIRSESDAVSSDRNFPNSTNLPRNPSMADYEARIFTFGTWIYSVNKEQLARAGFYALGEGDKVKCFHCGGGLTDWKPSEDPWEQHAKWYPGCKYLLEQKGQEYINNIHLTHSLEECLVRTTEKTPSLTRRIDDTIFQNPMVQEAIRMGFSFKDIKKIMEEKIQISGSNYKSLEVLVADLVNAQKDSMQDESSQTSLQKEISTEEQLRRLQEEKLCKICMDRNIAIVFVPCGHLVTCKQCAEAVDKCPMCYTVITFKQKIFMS

| SMILES | z-score [1] | z-score [2] | z-score [3] | z-score [4] | z-score [5] | z-score [6] | z-score [7] | z-score [8] | z-score [9] | z-score [10] | z-score [11] | z-score [12] | z-score [13] | composite z-score [14] | z-score [15] | z-score [16] | z-score [17] | z-score [18] | z-score [19] | composite z-score [20] |
| --- | --- | --- | --- | --- | --- | --- | --- | --- | --- | --- | --- | --- | --- | --- | --- | --- | --- | --- | --- | --- |
| COCCOC(=O)N1C(=O)[C@@]2(c3cc(C#CCCO)ccc31)[C@H](C(=O)Nc1nc3ccccc3s1)[C@H]1C(=O)O[C@H](c3ccccc3)[C@H](c3ccccc3)N1[C@@H]2c1ccccc1OCCO | -0.216 | 0.121 | -1.1 | -0.965 | -0.333 | -3.13 | -0.372 (inactive) | -0.183 | -0.744 | 0.513 (inactive) | 0.316 | 2.04 (inactive) | -0.459 (inactive) | 1.1 (inactive) | 1.7 (inactive) | 1.91 (inactive) | -0.0306 (inactive) | -0.339 (inactive) | -1.28 | -0.115 |
| N#Cc1ccc(NN2C(C(O)c3ccc(F)cc3)C=CC3C(=O)N(c4ccccc4)C(=O)C32)cc1 (stereo not given) | -0.518 | -0.877 | 0.211 | -0.453 | -1.33 | -1.58 | -0.311 (inactive) | 0.321 | 0.153 | 0.133 (inactive) | -0.587 | -0.0167 (inactive) | -0.388 (inactive) | 0.37 (inactive) | 0.695 (inactive) | 0.222 (inactive) | -1.06 (inactive) | -0.405 (inactive) | -0.67 | 0.0651 |
| CC(C)[Si](C#CCCCC#N)(O[C@H](c1ccccc1)c1cn([C@H](CO)Cc2ccccc2)nn1)C(C)C | 0.773 | -0.0379 | -0.0933 | 0.172 | 0.231 | 0.0258 | -0.393 (inactive) | 0.266 | -1.47 | 0.723 (inactive) | 0.374 | -9.13 (active) | 0.288 (inactive) | -0.804 (inactive) | 1.44 (inactive) | -1.8 (inactive) | 0.178 (inactive) | 0.362 (inactive) | 0.289 | -0.111 |
| COC(=O)[C@@]1(Cc2ccc(F)cc2)[C@H]2c3cc(C(=O)N(C)C)n(Cc4cc(F)cc5c4OCOC5)c3C[C@H]2CN1C(=O)c1ccccc1 | 0.217 | 0.572 | 0.607 | -1.25 | -1.9 | 1.76 | -0.737 (inactive) | -0.74 | -0.942 | -1.8 (inactive) | -0.933 | 0.434 (inactive) | -1.73 (inactive) | -0.954 (inactive) | 0.728 (inactive) | -0.341 (inactive) | -0.462 (inactive) | 0.164 (inactive) | -2.74 | 0.476 |
| C=C[C@@H](COC(C)=O)N(C(=O)OC(C)(C)C)S(=O)(=O)c1ccc(Br)cc1 | 1.82 | 0.104 | 0.469 | 0.867 | 0.643 | 0.515 | 0.122 (inactive) | -0.212 | -0.624 | -0.586 (inactive) | -0.19 | -3.49 (inactive) | -2.19 (inactive) | -1.25 (inactive) | -0.938 (inactive) | 0.317 (inactive) | -0.0872 (inactive) | 0.499 (inactive) | -0.288 | 0.0618 |
| C=CCC(OC(C)=O)[C@@H]1[C@@H](N(Cc2cc3ccccc3o2)C(=O)c2ccc(-c3ccccc3)cc2)c2cc(OCCCO)ccc2N1C(=O)c1ccc2ccccc2c1 (stereo not given in full) | 0.48 | 1 | 0.063 | 0.532 | 0.299 | 1.81 | -1.11 (inactive) | 0.868 | 0.32 | 0.457 (inactive) | -0.98 | 1.9 (inactive) | 0.198 (inactive) | 0.396 (inactive) | 0.857 (inactive) | 0.454 (inactive) | -0.413 (inactive) | -0.787 (inactive) | -0.158 | -0.135 |
| COCCOC(=O)N1C(=O)[C@@]2(c3cc(C#CC4=CCCCC4)ccc31)[C@H](c1ccc(OCCO)cc1)N1[C@H](c3ccccc3)[C@H](c3ccccc3)OC(=O)[C@H]1[C@@H]2C(=O)NC[C@H](O)c1ccccc1 | 0.148 | 0.72 | 0.688 | -1.54 | -2.03 | -0.9 | 0.758 (inactive) | -0.784 | -0.964 | 0.607 (inactive) | 0.334 | 2.36 (inactive) | -0.363 (inactive) | 0.184 (inactive) | 3.6 (inactive) | 2.83 (inactive) | -0.441 (inactive) | -0.16 (inactive) | -0.48 | -0.12 |
| CCOC(=O)C1=C[C@@H](c2ccccc2)N(S(=O)(=O)c2ccc(C)cc2)[C@H]1c1ccccc1Cl | -0.968 | -0.426 | 0.0009 | -0.938 | -0.435 | 2.6 | 0.422 (inactive) | 1.01 | 0.38 | 1.09 (inactive) | -0.695 | 2.1 (inactive) | -0.898 (inactive) | 0.268 (inactive) | 0.244 (inactive) | 2.01 (inactive) | -0.581 (inactive) | -0.591 (inactive) | -1.88 | -0.136 |
